APP transl inh = APP translation inhibition. 0.82% of 190,000 active. inhibition, % at 2 µM. SH-SY5Y APP 5'UTR-luciferase reporter, luminescence;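 active means inhibition above a set limit, derived from the sample mean plus 3 SD, cut at about 45% in these data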
Ba/F3 V617F tox = reduce viability of Ba/F3 cells dependent on JAK2V617F; Ba/F3 EpoR-JAK2V617F viability, ATP luminescence; inhibition, % at 5.6 µM; 1.1% of 220,000 active; AID 1446;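 active means inhibition above the campaign mean plus 3 SD over all tested compounds, cut at about 24% in these data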;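 further: cytokine-independent growth of Ba/F3 cells driven by EpoR plus mutant JAK2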
IEC-6 cytotox = kills IEC-6 intestinal cells in KLF5 counter-screen | IEC-6 cytotoxicity, luminescence viability | inhibition, % at 5 µM | 0.78% of 290,000 active
BaF3 tox = reduces parental Ba/F3 cell viability, JAK2V617F counter-screen. 1.1% of 220,000 active. inhibition, % at 5.6 µM. CellTiter-Glo ATP luminescence;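 active means inhibition above a per-campaign cutoff, the mean inhibition of all tested compounds plus 3 SD, cut at about 27% in these data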
aSyn 5UTR inh = 5' untranslated region of α-synuclein, MLPCN primary screen; alpha-synuclein 5'UTR reporter, inhibitor activity; inhibition, % (tested at 7.5 µM); 0.82% of 300,000 active; in the data active means inhibition above about 60%;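 further: H4 neuroglioblastoma cells stably carrying SNCA 5'UTR luciferase fusion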
KLF5 inh = kruppel-like factor 5 inhibition | DLD-1 KLF5 promoter-luciferase reporter, luminescence | inhibition, % at 5 µM | 0.23% of 290,000 active | AID 1700;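 active means inhibition above a per-plate limit of that plate's mean compound inhibition plus 3 SD, cut at about 60% in these data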;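 further: higher means less KLF5 promoter-driven luciferase light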
IEC-6 cytotox cf = IEC-6 cytotoxicity, confirmation assay; shares compounds with IEC-6 cytotox; IEC-6 rat intestinal epithelial viability, luminescence; inhibition, % at 5 µM; 63% of 1,900 active
A number is an active result. The list is not random: actives were taken first. Their share in the collection is about 2.2%. Unless noted, no stated cut-off is given here; in the data, active means inhibition above about 22%; inactive means the rest.

`COc1cc(OC)cc(C(=O)N/N=C/c2ccc(OC)c(COc3ccc(F)cc3)c2)c1` gave APP transl inh 87, Ba/F3 V617F tox inactive, IEC-6 cytotox 65, BaF3 tox 55, aSyn 5UTR inh inactive, KLF5 inh inactive and IEC-6 cytotox cf 40.
Screening CC(=O)c1cccc(NC(=S)Nc2cccc3ccccc23)c1 returned IEC-6 cytotox 28, aSyn 5UTR inh inactive, KLF5 inh inactive and IEC-6 cytotox cf inactive.
Screening O=c1[nH]c(/C=C/c2ccccc2F)nc2ccccc12 returned IEC-6 cytotox 79, aSyn 5UTR inh inactive, KLF5 inh inactive and IEC-6 cytotox cf 63.
`CCOc1ccccc1NC(=O)c1nc(S(=O)(=O)Cc2ccccc2)ncc1Cl` gave IEC-6 cytotox 98.8, aSyn 5UTR inh inactive, KLF5 inh inactive and IEC-6 cytotox cf inactive.
Screening CN1CCc2cc3c(c4c2[C@H]1[C@H](O)c1ccccc1-4)OCO3 returned APP transl inh inactive, Ba/F3 V617F tox 65, IEC-6 cytotox 44, BaF3 tox 65, aSyn 5UTR inh inactive, KLF5 inh inactive and IEC-6 cytotox cf inactive.
O=C(COc1ccc(F)cc1)Nc1ccccc1N1CCOCC1 was read as aSyn 5UTR inh inactive.
`Oc1ccc(CCNc2ncnc3ccc(Cl)cc23)cc1` gave IEC-6 cytotox 22.6, aSyn 5UTR inh inactive, KLF5 inh inactive and IEC-6 cytotox cf inactive.
Screening COc1cccc(N2CC(O)=C(c3nc4ccccc4c(=O)[nH]3)C2=N)c1 returned APP transl inh 93.0, Ba/F3 V617F tox 78.3, IEC-6 cytotox 51.0, BaF3 tox 81.3, aSyn 5UTR inh inactive, KLF5 inh inactive and IEC-6 cytotox cf 63.7.
For Cc1cc(C)cc(C(=O)N2CC(=O)Nc3ccccc32)c1 the results were APP transl inh 92, Ba/F3 V617F tox 78, IEC-6 cytotox 89, BaF3 tox 82, aSyn 5UTR inh 110, KLF5 inh inactive and IEC-6 cytotox cf 57.
Screening CCOc1ccc(S(=O)(=O)N2CCN=C2c2ccccc2)cc1 returned IEC-6 cytotox 26, aSyn 5UTR inh inactive, KLF5 inh inactive and IEC-6 cytotox cf 23.
`CCN(C(=O)c1cccnc1SC)C12CC3CC(CC(C3)C1)C2` gave IEC-6 cytotox inactive, aSyn 5UTR inh inactive and KLF5 inh inactive.
COc1ccc(CCN2CC(C(=O)N3CCC(O)(c4ccccc4)CC3)CCC2=O)cc1 (centres undefined) was read as IEC-6 cytotox inactive, aSyn 5UTR inh inactive and KLF5 inh inactive.
Screening S=C(Nc1cccc(Cl)c1)N1CCN(Cc2ccccc2)CC1 returned APP transl inh inactive, Ba/F3 V617F tox inactive, IEC-6 cytotox inactive, BaF3 tox inactive, aSyn 5UTR inh inactive and KLF5 inh inactive.
Screening O=c1[nH]c(C2CCN(S(=O)(=O)c3ccc(C(F)(F)F)cc3)CC2)nc2c1nnn2Cc1ccccc1 returned IEC-6 cytotox inactive, aSyn 5UTR inh inactive and KLF5 inh inactive.
`Cc1cccc(C)c1NC(=O)Nc1cccs1` gave APP transl inh inactive, Ba/F3 V617F tox inactive, IEC-6 cytotox inactive, BaF3 tox inactive, aSyn 5UTR inh inactive and KLF5 inh inactive.
Clc1ccc(Cn2ncc3c(NCc4ccccc4)ncnc32)cc1 was read as APP transl inh inactive, Ba/F3 V617F tox inactive, IEC-6 cytotox 28, BaF3 tox inactive, aSyn 5UTR inh inactive, KLF5 inh inactive and IEC-6 cytotox cf 27.
For O=c1[nH]c(/C=C/c2cccc3ccccc23)nc2ccccc12 the results were APP transl inh inactive, Ba/F3 V617F tox inactive, IEC-6 cytotox inactive, BaF3 tox inactive, aSyn 5UTR inh inactive and KLF5 inh inactive.
For CCOc1cc(/C=N/NC(=O)c2ccc(N(C)S(=O)(=O)c3ccccc3)cc2)ccc1OC the results were IEC-6 cytotox inactive, aSyn 5UTR inh inactive and KLF5 inh inactive.
C=CC[n+]1c(-c2ccc(OC)cc2)csc1NNC(=O)Nc1ccccc1 was read as APP transl inh inactive, Ba/F3 V617F tox inactive, IEC-6 cytotox inactive, BaF3 tox inactive, aSyn 5UTR inh inactive and KLF5 inh inactive.
CSc1ccc(C(=O)NC2CCSc3ccccc32)cc1 (centres undefined) was read as IEC-6 cytotox inactive, aSyn 5UTR inh inactive and KLF5 inh inactive.
Screening COc1cc([C@@H]2c3cc4c(cc3[C@@H](O)[C@@H](CO)[C@@H]2CO)OCO4)cc(OC)c1O[Si](C)(C)C(C)(C)C returned aSyn 5UTR inh inactive.
For CCCC(=O)N/C(N)=N/c1nc(C)c2cc(C)ccc2n1 the results were Ba/F3 V617F tox inactive, IEC-6 cytotox inactive, BaF3 tox inactive, aSyn 5UTR inh inactive and KLF5 inh inactive.
